An excerpt weighted towards active compounds, which were near 1.1% of everything screened.
PKA-R2B act = activators of PKA-R2B holoenzyme, primary screen, biochemical, fluorescence polarization, Cy5-IP20, human; PKA-R2B holoenzyme dissociation; R2B truncated from residue 108, S112A mutant; 0% DMSO only, 100% 113 µM cGMP; cAMP-dependent protein kinase catalytic subunit beta (Homo sapiens) + cAMP-dependent …; AID 504700, 2011; activation, % at 11.4 µM; actives 0.079% (n = 340,000);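 active = activation above a cutoff set at the mean over all compounds plus 3 SD, cut at about 18% in these data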;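 also: higher means more holoenzyme dissociation and a rise in polarization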
Target sequence (P31323 whole entry, looked up, other chains not shown, the tested form may be a part): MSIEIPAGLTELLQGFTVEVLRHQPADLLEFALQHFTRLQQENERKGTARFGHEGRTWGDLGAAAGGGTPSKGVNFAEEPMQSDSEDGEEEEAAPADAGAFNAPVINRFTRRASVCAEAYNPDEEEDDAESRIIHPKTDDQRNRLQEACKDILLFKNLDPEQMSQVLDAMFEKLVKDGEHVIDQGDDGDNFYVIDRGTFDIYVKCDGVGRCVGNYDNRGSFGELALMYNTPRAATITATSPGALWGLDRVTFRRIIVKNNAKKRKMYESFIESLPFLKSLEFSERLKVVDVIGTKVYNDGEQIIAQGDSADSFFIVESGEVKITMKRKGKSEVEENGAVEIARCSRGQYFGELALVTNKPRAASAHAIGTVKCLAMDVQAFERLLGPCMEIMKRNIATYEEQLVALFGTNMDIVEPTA
MsrA inh = bovine MsrA enzyme inhibitors, primary screen, biochemical, absorbance, HTS; Methionine sulfoxide reductase A (Bos taurus); purified bovine MsrA, absorbance read-out; inhibition, % at 15.5 µM; actives 0.75% (n = 360,000); AID 651718, 2012
PKA-R1A act = activators of PKA-R1A holoenzyme, primary screen, biochemical, fluorescence polarization, Cy5-IP20, bovine R1A, mouse PKAc | cAMP-dependent protein kinase type I-alpha regulatory subunit (Bos taurus) + … | activation, % at 11.4 µM | PKA-R1A dissociation; scaled: DMSO 0%, 113 µM cGMP 100% | actives 0.083% (n = 340,000) | AID 504707, 2011;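 active = percent activation above the mean of all tested compounds plus 3 SD, cut at about 19% in these data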;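 also: higher means more PKAc released from R1A so a rise in polarization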
bovine MsrA act = bovine MsrA enzyme activators, primary screen, biochemical, absorbance, HTS; activation, % at 10.6 µM; purified bovine MsrA, absorbance read-out; actives 0.3% (n = 360,000); Methionine sulfoxide reductase A (Bos taurus); AID 602163, 2012; in the data active = activation above about 7.5%
MsrA conf = bovine MsrA inhibitors, retest, confirmation, biochemical, absorbance, HTS | inhibition, % at 15.5 µM | purified bovine MsrA, absorbance read-out | actives 41% (n = 2,300) | shares compounds with MsrA inh;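 also: coupled to thioredoxin reductase with NADPH and selenocystamine and DMSO as substrate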
Hits are given with their value; - = inactive; . = not tested or not shown. Rule as the data show it, unless noted: active = inhibition above about 4.5%; inactive = the rest.

SMILES	PKA-R2B act	MsrA inh	PKA-R1A act	bovine MsrA act	MsrA conf
Cc1cc(CNC(=O)COC(=O)c2ccc(Cl)c(N)c2)cc(C)c1O	-	-	-	-	.
O=S(=O)(c1ccc(F)cc1)N1CCCc2nc(-c3ccc(F)cc3)ccc21	.	-	.	.	.
CCCC(=O)Nc1nnc(SCC(=O)N2C(C)CCCC2C)s1 (centres undefined)	-	-	-	-	.
CN(C)c1ccc(/C=N/NC(=O)c2ccccc2Cl)cc1	-	6.3	-	-	5.0
COc1ccc(-n2c(/C=C(\C)O)nc(=O)c3c(C)cc(C)nc32)cc1	-	5.8	-	-	-
COC(=O)c1ccccc1NC(=O)NCc1cccnc1	-	-	-	-	.
Cc1nc(Cl)cc(N/N=C/c2ccc(O)cc2O)n1	-	5.7	-	-	6.2
CCC(=O)N1c2ccccc2NC2=C(C(=O)CCC2)C1c1cccnc1 (centres undefined)	-	4.8	-	-	-
Cc1ccc(S(=O)(=O)Oc2ccc(/C=N/N=C3/NC(=O)C(CC(=O)O)S3)cc2)cc1 (centres undefined)	.	-	.	-	.
O=C(N/N=C/c1ccncc1)c1cc2ccccc2o1	-	5.8	-	-	-
Oc1ccc(/C=N/Nc2ccc(Cl)nn2)cc1O	-	4.9	-	-	-
N#Cc1ccc(S(=O)(=O)NCC2CCN(C(=O)C(=O)c3cc4ccccc4o3)CC2)cc1	.	-	.	.	.
Cc1ccc(-c2nc(=S)c3c(n2CC2CCCO2)CC(C)(C)OC3)cc1 (centres undefined)	-	4.9	-	-	-
CC(=O)c1cccc(Nc2cc(C)nc3c(C)cc(C)cc23)c1	-	5.9	-	-	-
CCN1CCN(c2nn3c(=O)c4ccccc4nc3c3ccccc23)CC1	-	-	-	-	.
Cc1cc(O)cc(=O)n1-c1cc(C(F)(F)F)cc(C(F)(F)F)c1	.	-	.	.	.
CCOC(=O)C1=C(C)OC(N)=C(C#N)C1c1ccsc1 (centres undefined)	-	.	-	-	.
O=C1NC(=Nc2ccc(O)cc2)S/C1=C/c1ccco1	-	4.7	-	-	4.7
O=C(CN1CCN(Cc2ccccc2)CC1)N/N=C/C=C/c1ccco1	-	5.8	-	-	-
CC(C)c1[nH]nc2c1C(c1ccccc1)N(c1ccccc1)C2=O (centres undefined)	.	-	.	.	.
C=CCc1c(C)nc(C)nc1N/N=C/c1ccc(N(C)C)cc1	-	6.8	-	-	5.0
COc1ccc(/C=C(/C#N)S(=O)(=O)c2ccc(C)cc2)cc1	-	-	-	-	.
COC(=O)Nc1[nH]ncc1[N+](=O)[O-]	-	-	-	-	.
O=C1C(=O)N(CCCn2ccnc2)C(c2ccc(Cl)cc2)/C1=C(\O)c1ccc2c(c1)OCCO2 (centres undefined)	-	9.1	-	-	-
COC(=O)C1=C(C)N(C)C(=NCc2ccc3c(c2)OCO3)NC1c1ccccc1 (centres undefined)	.	-	.	.	.
SMILES	PKA-R2B act	MsrA inh	PKA-R1A act	bovine MsrA act	MsrA conf
Cc1cc(N2CCN(C(=O)OC(C)(C)C)C[C@@H]2C)ccc1N1CCS(=O)(=O)CC1	.	-	.	.	.
CN(C)c1ccc(/C=N/NC(=O)c2ccccc2)cc1	-	4.7	-	-	-
O=S1(=O)N=C(N/N=C/C=C/c2ccccc2)c2ccccc21	-	6.8	-	-	6.2
O=C(NCCN1C(=O)S/C(=C\c2ccccc2F)C1=O)C1=COCCO1	-	4.8	-	-	-
CCN1CCCC1CNCc1cccc(OC)c1OCc1ccc(F)cc1 (centres undefined)	-	-	-	-	.
CN(C)c1ccc(/C=N/NC(=O)CCCO)cc1	.	5.9	.	-	-
CN(C)c1ccc(/C=N/NC(=O)CCc2c[nH]c3ccccc23)cc1	-	5.5	-	-	-
COc1ccc(C(=O)N2CCN(c3cnn(-c4ccccc4)c(=O)c3Cl)CC2)cc1	-	4.7	-	-	-
COC(=O)C1=C(C(=O)OC)SC2(S1)C(C(=O)OC)=C(C(=O)OC)SC1=C2c2cc(C)ccc2NC1(C)C	-	6.1	-	-	-
O=C(O)c1ccc([N+](=O)[O-])c2c1C(=O)c1ccccc1C2=O	-	-	-	-	.

High-throughput results: PubChem, The Scripps Research Institute Molecular Screening Center
